# Data: PubChem BioAssay
# “And” between values parts separate entries of the source, which are not always exact repeats. Identical values can stand only once. Results filed as inconclusive are left out. A structure can be active in one record and inactive in another. The source made the active and inactive calls.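 How the source made its calls, unless noted: active means thallium flux through the channel raised or lowered by more than 3 SD from vehicle-only wells, actives on both sides; inactive means the rest.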
# Assays:
# [1] = P. berghei load reduction in hepatocytes – cell-based, HepG2, luciferase luminescence, HepG2 viability, primary screen (AID 624349; in the data active means parasite load remaining mostly below about 12%, no sharp cut-off; inactive means mostly above about 10%;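 further: 100% = mean of DMSO negative control wells on the same plate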); details: P. berghei liver stage in HepG2, luciferase luminescence, concentration not given here; parasite load remaining: stronger effect = lower value; viability: measured here: HepG2 viability without parasites
# [2] = signal quenchers or enhancers, Cy5 substrate/SSB – biochemical, NIH Clinical Collection, E. coli SSB, artefact control for HCV NS3 helicase inhibitor project (AID 743268; call rule not given here); details: Cy5-oligo bound E. coli SSB, fluorescence interference
# [3] = system: Hepatitis C virus NS3 helicase; test: blockers of NS3h binding to DNA – biochemical, fluorescence polarization, NIH Clinical Collection, primary screen (AID 743270; call rule not given here); details: NS3 helicase binding to Cy5-dT15 DNA, stronger effect = higher value, concentration not given here
# [4] = target: Single-stranded DNA-binding protein (Escherichia coli (strain K12)) (UniProt P0AGE0); test: SSB-ssDNA binding inhibitors – biochemical, fluorescence polarization, NIH Clinical Collection, counter-screen for HCV NS3 helicase inhibitor project (AID 743271; in the data active means inhibition above about 28%); details: E. coli SSB-DNA binding, stronger effect = higher value, concentration not given here
# [5] = compounds distorting NS3 helicase fluorescence signal – biochemical, NIH Clinical Collection, artefact control for HCV NS3 helicase inhibitor project (AID 743272; call rule not given here;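 further: HCV NS3 helicase with a Cy5 labelled single stranded DNA probe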); details: fluorescence interference counterscreen, HCV NS3 helicase assay; stronger effect = lower value
# [6] = system: Neuropilin-2 / VEGF-C interaction (human); test: small molecules blocking Neuropilin-2/VEGF-C interaction – biochemical, microplate binding format, z-score (AID 743281; call rule not given here); details: microplate NRP2/VEGF-C binding assay; stronger effect = lower value
# [7] = modulation of C. elegans fzo-1 (AID 1259413; call rule not given here;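 further: fzo-1 mutant C. elegans worms in liquid wells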); details: C. elegans fzo-1 modulator screen, mean read-out; stronger effect = higher value
# [8] = viability loss with induced miR-34 in A549 – imaging, A549 dox-inducible miR-34, nuclei and caspase counts, primary screen (AID 1347080;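 active means compounds whose cell count with miR-34 switched on is under 0.7 times the count with it off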); details: A549 miR-34 inducible, Hoechst nuclei count, 48 h
# [9] = galactose survival enhancers in mitochondrial complex I cybrids – cell-based, galactose medium, ATP luminescence, primary screen (AID 1645843;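 active means z-score of at least 1.8 in each of two replicates, scored against plate mean and spread of sample wells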;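 further: positive z means more ATP and so rescue of galactose-driven cybrid death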); details: complex I mutant cybrid cells, 72 h, stronger effect = higher value
# [10] = system: Aerobactin synthetase IucA (Klebsiella pneumoniae); test: inhibition of K. pneumoniae IucA enzyme – biochemical, Tocris library, absorbance (AID 1345561; call rule not given here;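 further: 100% = enzyme without compound and 0% = no enzyme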); details: purified IucA enzyme assay, absorbance (OD) read-out; stronger effect = lower value;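 tested at 8 µM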
# [11] = system: F380Y; test: BK channel mutant inhibitors and activators – cell-based, U2OS BacMam, thallium flux, beta subunits, selectivity assay, profiling panel (AID 1259406); details: U2OS BacMam BK variants, at 30 µM;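 further: initial slope of Thallos dye fluorescence rise after thallium is added; log ratio against the mean of 0.3% DMSO vehicle wells on the same plate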
# [12] = system: F380Y/beta1; test: as above; details: U2OS BacMam BK variants, at 30 µM
# [13] = system: F380Y/beta2Delta; test: as above; details: U2OS BacMam BK variants, at 30 µM
# [14] = system: F380Y/beta4; test: as above; details: U2OS BacMam BK variants, at 30 µM
# [15] = target: Calcium-activated potassium channel subunit alpha-1 (Homo sapiens) + Leucine-rich repeat-containing protein 26 (Homo sapiens) (UniProt Q12791+Q2I0M4); test: as above; details: U2OS BacMam BK variants, F380Y/Slo1WT/gamma1, at 30 µM
# [16] = system: R275C; test: as above; details: U2OS BacMam BK variants, at 30 µM
# [17] = system: R275C/beta1; test: as above; details: U2OS BacMam BK variants, at 30 µM
# [18] = system: R275C/beta2Delta; test: as above; details: U2OS BacMam BK variants, at 30 µM
# [19] = system: R275C/beta4; test: as above; details: U2OS BacMam BK variants, at 30 µM
# [20] = system: R275C/Slo1WT/beta2; test: as above; details: U2OS BacMam BK variants, at 30 µM
# [21] = viability loss in pontine glioma line – cell-based, SU-DIPG-XVII, MIPE5.0, CellTiter-Glo, qHTS, dose response (AID 1347060; cut-off not given, nearly all actives have AC50 up to about 26 µM;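 further: cells exposed to compound for 48 hours before viability readout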); details: CellTiter-Glo ATP luminescence
# [22] = viability loss in pontine glioma line – cell-based, SU-DIPG-XIII, MIPE4.0, CellTiter-Glo, qHTS, dose response (AID 1347061; cut-off not given, nearly all actives have AC50 up to about 37 µM;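 further: cells exposed to compound for 48 hours before readout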); details: CellTiter-Glo ATP luminescence
# [23] = viability loss in pontine glioma line – cell-based, JHH-DIPG-1, MIPE4.0, CellTiter-Glo, qHTS, dose response (AID 1347062; cut-off not given, nearly all actives have AC50 up to about 27 µM); details: JHH-DIPG-1 viability, CellTiter-Glo ATP luminescence
# [24] = viability loss in pontine glioma line – cell-based, SU-DIPG-IV, MIPE4.0, CellTiter-Glo, qHTS, dose response (AID 1347063; cut-off not given, nearly all actives have AC50 up to about 30 µM;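 further: compound exposure lasted 48 hours before the viability readout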); details: CellTiter-Glo ATP luminescence
# [25] = viability loss in pontine glioma line – cell-based, SU-DIPG-XXV, MIPE5.0, CellTiter-Glo, qHTS, dose response (AID 1347065; cut-off not given, nearly all actives have AC50 up to about 26 µM;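 further: cells exposed to compound for 48 hours before ATP readout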); details: CellTiter-Glo ATP luminescence
# [26] = JHH-DIPG-1 glioma cell viability, MIPE5.0 library, CellTiter-Glo luminescence, qHTS (AID 1347067; cut-off not given, nearly all actives have AC50 up to about 26 µM;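 further: cells exposed to compound for 48 hours before readout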); details: JHH-DIPG-1 glioma viability, CellTiter-Glo ATP luminescence
# [27] = growth inhibition of DIPG cells – cell-based, MIPE5.0 library, qHTS (AID 1347068; cut-off not given, nearly all actives have IC50 up to about 30 µM;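 further: cells exposed to compound for 48 hours before viability readout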); details: SU-DIPG-XXV viability
# [28] = chitosan synthesis blockers in C. neoformans – flow cytometry, Cibacron Brilliant Red staining (AID 1347148; call rule not given here;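 further: compound exposure lasted three days at 37 degrees C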); details: Cryptococcus neoformans chitosan, stronger effect = lower value; at 10 µM unless noted
# [29] = compounds altering HSF1 focus formation in cells – imaging, Selleck Cancer Library (AID 1347162; in the data active means plate-normalised HSF1 focus index below about 0.46); details: human cells, HSF1 nuclear foci imaging, at 10 µM; SSMD: measured here: HSF1 foci SSMD mean; cell count: measured here: cell number; plate-normalised HSF1 focus index: stronger effect = lower value
# [30] = measured here: relative caspase fold change +Dox/-Dox
# [31] = measured here: total cells with miR-34 induction, stronger effect = lower value
# [32] = measured here: total cells without miR-34 induction
# Chain of Calcium-activated potassium channel subunit alpha-1 (Homo sapiens) + Leucine-rich repeat-containing protein 26 (Homo sapiens) (Q2I0M4 whole entry, looked up, one chain of several): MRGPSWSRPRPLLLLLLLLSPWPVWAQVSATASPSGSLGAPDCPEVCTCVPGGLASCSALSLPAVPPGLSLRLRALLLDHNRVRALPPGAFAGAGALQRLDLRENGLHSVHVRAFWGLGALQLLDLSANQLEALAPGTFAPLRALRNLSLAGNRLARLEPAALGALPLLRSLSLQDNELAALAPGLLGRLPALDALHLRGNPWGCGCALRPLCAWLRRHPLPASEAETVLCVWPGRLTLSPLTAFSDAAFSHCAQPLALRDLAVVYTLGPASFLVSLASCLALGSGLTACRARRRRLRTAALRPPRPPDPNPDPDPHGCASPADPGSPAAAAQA
structure (smiles),measurement,setting,value
CCCCCCCCCOc1ccc2[nH]cc(CCN)c2c1,parasite load remaining,[1],0.13% (inactive)
same,viability,[1],3.42%
same,fluorescence ratio,[2],0.97 (inactive)
same,inhibition,[3],-8.08% (inactive)
same,inhibition,[4],67.3% (active)
same,fluorescence ratio,[5],0.61 (active)
same,z-score,[6],-2.82 (inactive)
same,mean signal,[7],264 (inactive)
same,fold change,[8]; stronger effect = lower value,0.664 (active)
same,fold change,[8]; [30],1.96
same,cell count,[8]; [31],4000
same,cell count,[8]; [32],6020
same,z-score,[9],-1.44 (inactive)
CS(=O)(=O)Nc1ccc(Cc2noc(-c3ccc4[nH]cc(CCN)c4c3)n2)cc1,parasite load remaining,[1],62% (inactive)
same,viability,[1],68.7%
same,fluorescence ratio,[2],0.59 (active)
same,inhibition,[3],3.28% (inactive)
same,inhibition,[4],36.6% (active)
same,fluorescence ratio,[5],0.8 (active)
same,z-score,[6],1.81 (inactive)
same,mean signal,[7],254 (inactive)
same,remaining activity,[10],103% (inactive)
same,fold change,[8]; stronger effect = lower value,0.897 (inactive)
same,fold change,"[8]; stronger effect = lower value, cell number ratio, induced over uninduced",0.9 (inactive)
same,fold change,[8]; [30],2.28 and 0.865
same,cell count,[8]; [31],9380 and 8560
same,cell count,[8]; [32],10500 and 9520
same,z-score,[9],0.895 (inactive) and 2.6 (active)
same,log fold change Tl+ flux,[11],-0.0227 (inactive)
same,log fold change Tl+ flux,[12],0.0172 (inactive)
same,log fold change Tl+ flux,[13],-0.088 (inactive)
same,log fold change Tl+ flux,[14],-0.0117 (inactive)
same,log fold change Tl+ flux,[15],-0.0241 (inactive)
same,log fold change Tl+ flux,[16],-0.054 (inactive)
same,log fold change Tl+ flux,[17],0.0159 (inactive)
same,log fold change Tl+ flux,[18],-0.0492 (inactive)
same,log fold change Tl+ flux,[19],0.0477 (inactive)
same,log fold change Tl+ flux,[20],0.0125 (inactive)
CC(C)[C@]12O[C@H]1[C@@H]1O[C@]13[C@]1(O[C@H]1C[C@H]1C4=C(CC[C@@]13C)C(=O)OC4)[C@@H]2O,parasite load remaining,[1],122% (inactive)
same,viability,[1],67.7%
same,fluorescence ratio,[2],1.04 (inactive)
same,inhibition,[3],-2.77% (inactive)
same,inhibition,[4],-6.26% (inactive)
same,fluorescence ratio,[5],1.03 (inactive)
same,z-score,[6],0.859 (inactive)
same,mean signal,[7],159 (inactive)
same,AC50,[21],0.186 µM (active)
same,outcome,[22],inactive
same,outcome,[23],inactive
same,outcome,[24],inactive
same,AC50,[25],0.209 µM (active)
same,AC50,[26],0.0833 µM (active)
same,IC50,[27],0.186 µM (active)
same,fold change,[8]; stronger effect = lower value,1.04 (inactive)
same,fold change,[8]; [30],1.51
same,cell count,[8]; [31],1360
same,cell count,[8]; [32],1300
same,fold fluorescence,[28],4.23 [at 138.7 µM] (inactive)
same,SSMD,[29],-5.07
same,cell count,[29],6670
same,plate-normalised HSF1 focus index,[29],0.769 (inactive)
same,log fold change Tl+ flux,[11],-0.0264 (inactive)
same,log fold change Tl+ flux,[12],-0.0154 (inactive)
same,log fold change Tl+ flux,[13],-0.0407 (inactive)
same,log fold change Tl+ flux,[14],0.00828 (inactive)
same,log fold change Tl+ flux,[15],0.0324 (inactive)
same,log fold change Tl+ flux,[16],-0.0177 (inactive)
same,log fold change Tl+ flux,[17],0.0288 (inactive)
same,log fold change Tl+ flux,[18],0.0395 (inactive)
same,log fold change Tl+ flux,[19],0.0135 (inactive)
same,log fold change Tl+ flux,[20],0.00131 (inactive)
